# Counter-ions that a name gives are not always drawn. A number with no mark means an inactive call.
# What was measured:
# Conditions in all cases: 20 µM
# [1] = test system: Haemophilus parainfluenzae; assay: growth AUC normalised to DMSO control (fraction of control); higher = less growth inhibition, active = hit call of the paper
# Outline: (§1)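 Three biological replicates were carried out, with OD578 read hourly for 24 h. Before inoculation at a starting OD578 of 0.01, pathogens were passaged anaerobically twice; plates were pre-reduced mGAM containing 20 μM compound and 1% DMSO, sealed with breathable membranes, and the Haemophilus parainfluenzae medium carried added hemin and NAD. Area under each growth curve was calculated by the trapezoidal rule up to the exponential-to-stationary transition and normalised to DMSO controls on the same plate.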
# [2] = test system: Salmonella enterica typhimurium; assay: as above
# Outline: as §1
# Shigella flexneri = assay: as above
# Outline: as §1
# Vibrio cholerae = assay: as above
# Outline: as §1
# [3] = test system: Yersinia pseudotuberculosis; assay: as above
# Outline: as §1
# P. vulgatus RND KO = assay: growth AUC normalised to DMSO control (median) (fraction of control); higher = less growth inhibition, active = hit call of the paper
# Outline: (§2)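 Anaerobic growth was tracked hourly at OD578 for 24 h in 96-well plates of mGAM seeded at OD578 0.01 with each approved-drug library compound at 20 μM and 1% DMSO. Strains had first been passaged twice overnight without oxygen. Three biological replicates were run. The reported median is the area under the curve, calculated by the trapezoidal rule on curves truncated at entry into stationary phase and normalised to vehicle wells on the same plate.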
# P. vulgatus WT = assay: as above
# Outline: as §2
# [4] = test system: S. enterica typhimurium WT; assay: as above
# Outline: as §2
# [5] = test system: S. enterica typhimurium tolC KO; assay: as above
# Outline: as §2
# 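For growth AUC normalised to DMSO control (median) in this document: active when median AUC fell below 0.1.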
Compound,growth AUC normalised to DMSO control [1],growth AUC normalised to DMSO control [2],growth AUC normalised to DMSO control (Shigella flexneri),growth AUC normalised to DMSO control (Vibrio cholerae),growth AUC normalised to DMSO control [3],growth AUC normalised to DMSO control (P. vulgatus RND KO),growth AUC normalised to DMSO control (P. vulgatus WT),growth AUC normalised to DMSO control [4],growth AUC normalised to DMSO control [5]
C[N+](C)(C)CCCCCCCCCC[N+](C)(C)C [Decamethonium bromide],1.03,1,1.03,1.07,1,0.997,1.07,1.01,1
CN1C(=O)CCS(=O)(=O)C1c1ccc(Cl)cc1 (configuration not stated) [Chlormezanone],1.02,1,0.992,1.01,0.995,1.03,1.02,1,1
COc1ccc(C(CN(C)C)C2(O)CCCCC2)cc1 (configuration not stated) [Venlafaxine],1.33,0.98,0.957,0.984,1.08,0.997,0.999,0.997,1
CCCC(C)C1(CC)C(=O)NC(=O)NC1=O (configuration not stated) [Pentobarbital],1.02,1.01,1.05,0.999,0.986,1.05,1.06,1.01,0.999
Oc1ccc2c3c1O[C@H]1[C@@H](O)CC[C@@]4(O)[C@@H](C2)N(CC2CCC2)CC[C@]314 [Nalbuphine hydrochloride],0.982,0.984,0.974,0.984,0.905,0.997,0.966,0.988,0.995
CCNCC(O)c1cccc(O)c1 (configuration not stated) [Etilefrine hydrochloride],0.987,0.976,0.987,0.995,0.979,0.997,0.995,0.993,1
CCC(=O)O[C@@](Cc1ccccc1)(c1ccccc1)[C@@H](C)CN(C)C [Levopropoxyphene napsylate],1,0.999,1.04,1,1.02,1.03,1.05,1,0.995
C[C@]12CC[C@H](O)C[C@H]1CC[C@@H]1[C@@H]2CC[C@]2(C)[C@@H](C3=CC(=O)OC3)CC[C@]12O [Digitoxigenin],1,1,0.981,0.973,0.995,0.989,0.968,0.995,1
C=C1CC[C@@]2(O)[C@H]3Cc4ccc(O)c5c4[C@@]2(CCN3CC2CC2)[C@H]1O5 [Nalmefene hydrochloride],0.969,1.01,1.03,1.02,1.03,1,1.03,1,1.01
O=c1c2ccccc2[se]n1-c1ccccc1 [Ebselen],0.874,0.987,1.03,0.999,0.974,1.04,1.02,1.02,0.971
COc1ccc(OC)c(C(O)C(C)N)c1 (configuration not stated) [Methoxamine hydrochloride],1,1.01,0.984,1.01,0.991,0.987,0.0385 (active),1.01,0.999
c1ccc2c(c1)OCC(C1=NCCN1)O2 (configuration not stated) [Idazoxan hydrochloride],1.01,1.02,1.02,1.02,0.982,0.997,0.98,0.999,0.998
C=CCC1(CC(C)C)C(=O)NC(=O)NC1=O [Butalbital],0.978,1,0.999,1.02,1,0.99,0.998,0.992,1.01

# Reference: the supplement of paper PMC12350171
